IL-1B inflam inh: blocks inflammasome-driven IL-1 beta release | 4.7% of 360,000 active | AID 743279 | THP-1 LPS/ATP IL-1B secretion, AlphaLISA, 16 h; active compounds read low | activity change, % at 57.5 µM; in the data active means activity change below about -50%; inconclusive means mostly about -30% to -49%
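Secreted IL-1B measured by AlphaLISA bead assay after 16 h compound exposure of THP-1 cells; compounds (final up to 57.5 uM) added 1 h before LPS (250 ng/mL) and ATP (1.25 mM) stimulation; lower signal means less secretion.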
DT40 TDP1 no CPT: qHTS for Inhibitors of human tyrosyl-DNA phosphodiesterase 1 (TDP1): qHTS in cells in absence of CPT | 15% of 420,000 active | Potency, µM (series often up to 46.2 µM), usual class: inhibitors | DT40 Tdp1-/- hTDP1 cells, no CPT, ATP luminescence, 48 h | AID 686978, 2013; further: nearly all actives have a fitted effect of over 55% in size
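No-CPT arm: Tdp1-/-;hTDP1 DT40 cells (400/well) plus compounds, incubated ≥48 hr at 37 °C. Readout CellTiter-Glo luminescence.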
DT40 TDP1 CPT: DT40-hTDP1 cell growth loss with CPT; 12% of 420,000 active; AID 686979; chicken DT40 Tdp1-/-;hTDP1 cells + 20 nM CPT, ATP luminescence, 48 h; Potency, µM (series often up to 46.2 µM), hits mostly inhibitors; further: nearly all actives have a fitted effect of over 55% in size
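Chicken DT40 Tdp1-/- cells complemented with human TDP1, 400 cells/well, exposed to compounds plus 20 nM camptothecin for at least 48 h at 37 C; viability read as ATP content by CellTiter-Glo luminescence.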
HT1080 IDH1KD tx: HT-1080 IDH1 knockdown cell toxicity (counter line). HT-1080 IDH1 knockdown viability, ATP luminescence, 48 h. Potency, µM (series often up to 46.1 µM), most hits filed as cytotoxic. 2% of 360,000 active
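Using the IDH1-knockdown HT-1080 line run in the same batch and compound series as the NT line, viability after 48 h at 37 °C was determined by CellTiter-Glo luminescence and expressed as % activity.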
HT1080-NT tox: kills 2HG-producing HT-1080-NT fibrosarcoma cells. Potency, µM (series often up to 46.1 µM), most hits filed as cytotoxic. AID 686970. 1.6% of 360,000 active. HT-1080-NT fibrosarcoma viability, CellTiter-Glo ATP luminescence, 48 h;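 further: NT is the 2HG producing partner of a matched IDH1 knockdown line; nearly all actives have a fitted effect of over 55% in size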
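Compounds were tested in concentration-response format on HT-1080-NT cells for 48 hours at 37 degrees C. Cell viability came from CellTiter-Glo luminescence; curves were classified by r2, response magnitude and activity.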
A number is an active result; n = inactive; u = inconclusive; x = not tested or not shown; [ ] = dose if it differs, or a comment. Hits are enriched below; roughly 19% of the tested compounds scored in any of these assays. Unless noted, the call rests on the fitted dose curve; in most records, active means well fitted curve in the direction sought with a large enough effect; inconclusive means small, poorly fitted or top-dose-only effect, or another doubt; inactive means no such curve, though single readings can be large; an effect the other way counts as inactive or inconclusive.

SMILES	IL-1B inflam inh	DT40 TDP1 no CPT	DT40 TDP1 CPT	HT1080 IDH1KD tx	HT1080-NT tox
CCCCC(=O)Nc1ccc(S(=O)(=O)N2CCCCC2c2cccnc2)cc1 (centres undefined)	n	13µM	18µM	n	n
Fc1ccc(-c2nc3ccc(Br)cn3c2Cc2cccc(Cl)c2)cc1	n	u	u	u	n
COc1cc(C2CC(=O)Oc3c(C(CCN4CCN(c5ccccc5)CC4)c4ccc(N(C)C)cc4)c(OC)cc(OC)c32)cc(OC)c1OC (centres undefined)	n	u	u	n	n
Cn1c(=O)c2cc(NC(=O)NCc3ccccc3)ccc2n1C/C=C/c1ccccc1	n	7.3µM	7.3µM	8.2µM	8.2µM
Cc1ccc(-c2noc(-c3nnn(CC(=O)Nc4ccc(C)cc4Cl)c3N)n2)cc1	x	n	n	x	x
CCC[C@@H](CN[C@@H](CNC)[C@H](C)CC)NCC1CCC(C(C)(C)C)CC1 (some centres undefined)	-52.5	0.651µM	1.03µM	u	u
O=C(O)/C(=C\c1ccccc1OC(F)F)Sc1nnc(-c2ccc(F)cc2)o1	n	u	21µM	n	n
CN(C)c1ccc(/C=C/c2cccc3ccccc23)cc1	x	u	n	x	x
CCOC(=O)/C=C(C)\C=C\c1c[nH]c2ccccc12	-64.0	29.1µM	n	u	u
COc1cc2c(cc1OC)C(c1ccc(-c3cc(Cl)ccc3Cl)o1)=NCC2	-93	1.6µM	2.6µM	n	n
Cc1ccc(C(=O)CSc2ncnc3sc4c(c23)CCCC4)cc1	n	21µM	u	n	n
CCc1ccc(N=C2NC(=O)CS2)cc1	n	n	n	n	n
O=C(Nc1cccc(C(=O)OCc2cc(=O)n3nc(C4CC4)sc3n2)c1)c1cccc(F)c1	x	n	n	x	x
CC(C)COc1cccc(C(=O)Nc2ccc(CN3CCOCC3)cc2)c1	-82	u	23µM	u	n
O=C(COC(=O)/C=C/c1ccc(F)cc1)NCc1ccc2c(c1)OCO2	n	n	n	n	n
CCCC(=O)O[C@@H]1C[C@@H](C)N(C(=O)c2ccccc2)c2ccc(C)cc21	n	21µM	21µM	n	n
O=C(CSc1nnc(NCc2ccccc2)s1)c1ccco1	n	n	n	n	n
C[C@@H](NC(=O)c1ncn(C)c1C(=O)N[C@H](C)c1ccccc1)c1ccccc1	u	u	u	n	n
O=c1c(-c2ccc(F)cc2)nc2cncnc2n1C1CC1	x	n	n	x	x
COCCNc1nc(N2CCCCC2)c2cnn(C)c2n1	n	u	n	n	n
CCOc1ccccc1NC(=O)C(=O)NCCC1=CCCCC1	n	n	n	n	n
Cn1ncc2c(Nc3ccc(Cl)c(Cl)c3)ncnc21	n	u	u	n	n
CCOC(=O)N1CCC(NC(=O)C2CCN(c3nc(-c4ccc(OC)cc4)no3)CC2)CC1	n	4.1µM	u	n	n
Cc1ccc2c(c1)nnn2C1CCN(CC(=O)NNC(=O)c2ccco2)CC1	n	n	n	n	n
CCCCC(CC)C(=O)Nc1cccc(SC)c1 (centres undefined)	u	u	n	n	n
SMILES	IL-1B inflam inh	DT40 TDP1 no CPT	DT40 TDP1 CPT	HT1080 IDH1KD tx	HT1080-NT tox
COc1ccccc1-c1c(C)nn2c(N)c(-c3ccccc3)cnc12	-74.0	5.8µM	6.51µM	n	n
CCOC(=O)c1sc(NC(=O)CC)c(C#N)c1C	n	n	n	n	n
CCN(CC)C(=O)C1CCCN(c2ncnc3c2cnn3-c2cccc(C)c2)C1 (centres undefined)	-56	16µM	u	n	n
CC(NC(=S)Nc1ccc(Cl)cc1Cl)C(c1cccs1)N1CCCC1 (centres undefined)	-81	u	u	n	n
COc1ccc(Nc2nnc(-c3ccc(C(=O)NCCO)cc3)c3ccccc23)cc1	n	6.5µM	3.3µM	n	n
COc1cccc(-n2cc(CNCc3c(C(=O)N(C)C)nc4ccc(Cl)cn34)cn2)c1	n	15µM	u	n	n
COc1ccccc1-c1cnc(C(O)c2cc(Cl)cc(Cl)c2)[nH]1 (centres undefined)	n	u	20.6µM	u	n
O=C(CSc1nncn2c1cc1sccc12)Nc1ccc(Br)cc1F	x	n	n	x	x
FC(F)(F)c1cccc(-c2cc(C3CCNCC3)[nH]n2)c1	u	u	u	u	16µM
FC(F)(F)c1cnc2c(c1)Nc1ccccc1S2	n	21µM	u	n	n
CC(=O)N1CCCc2ccc(NS(=O)(=O)c3ccccc3)cc21	n	u	n	n	n
Cc1ccc(S(=O)(=O)N(C)c2ccc(OCC(=O)Nc3nc4c(ccc5ccccc54)s3)cc2)cc1	n	u	u	n	n
CC1CC(C)CN(C2CCCCC2NS(=O)(=O)c2ccc(Cl)cc2)C1 (centres undefined)	n	23µM	u	n	n
S=C(Nc1cc(Cl)cc(Cl)c1)NC1CCN(Cc2ccccc2)CC1	-66	6.5µM	8.2µM	u	16µM
COc1ccc(C(=O)Nc2cccc(OC)c2)cc1	n	u	n	n	n
CC(CCc1ccccc1)NC(=O)CCN1N=C(c2ccccc2)CCC1=O (centres undefined)	u	n	n	n	n
CCCCn1cnc2c(SCc3ccc([N+](=O)[O-])cc3)nc(N)nc21	n	u	14.6µM	n	n
O=C(CNC(=O)c1ccco1)OCC(=O)c1ccc([N+](=O)[O-])cc1	-76	u	u	n	n
O=c1cnc2cnc(Nc3ccccc3)nc2n1CCc1ccccc1	x	u	n	x	x
O=C(CCNc1ccc(Cl)cc1)c1cccs1	u	14.6µM	25.9µM	n	n
CCOC(=O)[C@@H]1[C@H]2COc3cc(OC)ccc3[C@H]2N2C(=O)N(c3cccc(Cl)c3)C(=O)[C@]12C	u	u	14.6µM	n	n
O=C(NC(c1ccc(-c2ccccc2)cc1)c1cnccn1)C1CCN(Cc2cccs2)CC1 (centres undefined)	n	u	u	u	u
CC1CC2(CCCCC2)Nc2ccc3ccccc3c21 (centres undefined)	n	u	21µM	n	n
CCCCNC(=O)Nc1ccc(C2SCCS2)cc1	x	16.4µM	u	n	n
O=C(Nc1ccccc1)c1cc(C2CCCCN2S(=O)(=O)Cc2cccc(C(F)(F)F)c2)on1 (centres undefined)	n	u	20.6µM	n	n
COc1ccc(NC(=S)N2CCCC2)c(OC)c1	n	n	n	n	n
Cc1cccc(C(=O)N(CCc2ccccc2)Cc2ccccc2)c1[N+](=O)[O-]	n	7.31µM	10.3µM	u	u
CCOC(=O)c1c(-c2ccc(OC)cc2)csc1/N=C/C1C(=O)CCCC1=O	n	u	n	18µM	u
